The nature of test [1]: Validation screen for small molecules that induce genotoxicity in human embryonic kidney (HEK293T) cells expressing luciferase-tagged ELG1 (AID 493106). Note: 0% is about no effect. The procedure, abridged:
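ELG1-luciferase reporter readout (ONE-Glo, 30 min, room temperature) after 16 hr compound treatment at 37 °C of HEK293T cells at 2,000 per well. Rising luminescence flags genotoxic stress.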

Test [2] has as its target ATPase family AAA domain-containing protein 5 (Homo sapiens) (UniProt Q96QE3). As to the kind of experiment: Validation screen for small molecules that inhibit ELG1-dependent DNA repair in human embryonic kidney (HEK293T) cells expressing luciferase-tagged ELG1 (AID 493107).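 Note: series mostly up to about 46 µM; % is set by controls: 0 for no effect and ±100 for the full control effect; inhibitors lower the ELG1-luciferase luminescence signal; nearly all actives have a fitted effect of over 70% in size.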 The procedure, abridged:
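Luciferase read-out, ONE-Glo, 30 min at room temperature, follows 16 h co-exposure at 37 C of compound and the DNA-damaging agent 5-fluorouridine. Cells: HEK293T with ELG1-luciferase fusion, 2,000 per well, DMSO as vehicle.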

In test [3] the target is Thyrotropin-releasing hormone receptor (Homo sapiens) (UniProt P34981). Kind of test: qHTS for Small Molecule Agonists and Allosteric Enhancers of Human TRH Receptor: Validation Screen for Agonists (AID 493127;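 active = calcium activation more than 3 SD above the typical response in the agonist read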;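 note: intracellular calcium rise by fluo-8 fluorescence before TRH EC20 addition; 0% is about no effect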). The following applies: TRH receptor agonist cell assay; at 2 µM; stronger effect = higher value. The method in brief:
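Compound-evoked intracellular calcium release in fluo-8-loaded TRHR cells, read kinetically on FDSS (Ex 480/Em 530, 1 s/cycle) after 23 nL pintool transfer. Agonist phase preceded 10 nM TRH EC20 addition.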
(In general: Quantitative high-throughput screening tests each substance at several concentrations.)

The nature of test [4]: qHTS for Inhibitors of Cell Surface uPA Generation: Validation Assay (AID 493164).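 Note: RAW 264.7 macrophage cells exposed to compound for 18 h; 0% is about no effect.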 The method in brief: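 ATP-Lite luminescence read-out: ATP remains high when uPA activity-dependent LF translocation into the cytoplasm is blocked. RAW 264.7 cells, 18 h compound exposure at 37 C; 7-point titration, 2.45 nM to 38.3 uM final.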
Test [5] addresses Galactokinase (Homo sapiens) (UniProt P51570). As to the kind of experiment: qHTS Validation Assay for Inhibitors of Human Galactokinase (GALK) (AID 493189). Note: 0% is about no effect. The method in brief:
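5 nM GALK / 100 uM galactose / 35 uM ATP, 20 mM HEPES pH8.0, 5 mM MgCl2, 60 mM NaCl, 1 mM DTT, 0.01% BSA (final). RT 1 h; Kinase-Glo Plus luminescence.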

Test [6] addresses ATP-dependent 6-phosphofructokinase (Trypanosoma brucei brucei) (UniProt O15648). As to the kind of experiment: qHTS Assay to Find Inhibitors of T. brucei phosphofructokinase: hit validation (AID 492961). Note: potency is the fitted concentration of half-maximal effect. The method in brief: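 Compounds titrated; %activity normalized to 0x and 1x enzyme controls, curve-fitted. Readout: ADP-Glo luminescence after 45 min room-temperature reaction of 1.25 nM PFK, 0.1 mM ATP, 0.5 mM F6P, pH 8.0.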

Test [7] concerns the target Tyrosyl-DNA phosphodiesterase 1 (Homo sapiens) (UniProt Q9NUW8). Kind of test: Confirmation Assay for Inhibitors of Tyrosyl-DNA Phosphodiesterase (TDP1) (AID 489007). Note: potency is the fitted concentration of half-maximal effect; nearly all actives have a fitted effect of over 40% in size. The following applies: recombinant human TDP1 enzymatic activity, dose-response. The method in brief: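 AlphaScreen assay of tyrosine-FITC cleavage from a biotinylated DNA substrate (15 nM) by E. coli-expressed human Tdp1 (1 nM). Sequence: compound preincubation 15 min, reaction 5 min, bead detection 10 min, all at room temperature. No-enzyme wells give maximum signal.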

Test [8] deals with D(1A) dopamine receptor (Homo sapiens) (UniProt P21728). Kind of test: HTS Assay for Allosteric Agonists of the Human D1 Dopamine Receptor: Primary Screen for Potentiators (AID 488982). Note: 0% is about no effect. The method in brief:
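Tetracycline-induced HEK293 Trex D1 cells with forced coupling to calcium, loaded with no-wash calcium dye; kinetic fluorescence read 180 s after compound addition for agonism, then a further 180 s after an EC20 dopamine challenge for potentiation.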

Test [9] in a line: Nrf2 qHTS screen for inhibitors: Validation (AID 493153; active = well fitted inhibition curve with a large enough effect in the main read-out, with a control signal flat, not every such curve was filed as active). To be noted: viability change: measured here: cytotoxicity max response. The method in brief:
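Concentration-response on A549 ARE_Fluc reporter cells exposed 18-24 h at 37 C, 5% CO2. Cytotoxicity read first by CellTiter-Fluor fluorescence (Ex 405/Em 525), then Nrf2 inhibition by BugLite luminescence after 15 min.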

Test [10] deals with D(1A) dopamine receptor (Homo sapiens) (UniProt P21728). As to the kind of experiment: HTS Assay for Allosteric Agonists of the Human D1 Dopamine Receptor: Primary Screen for Antagonists (AID 488983).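 Note: calcium flux response to an EC80 dopamine challenge measured with no-wash dye; % is set by controls: 0 for no effect and ±100 for the full control effect; nearly all actives have a fitted effect of over 65% in size.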 The method in brief:
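Calcium-flux read-out in inducible HEK293 T-REx cells expressing D1, dye-loaded 30–90 min at room temperature. Kinetic reads: 180 s after compound (agonist phase), then 180 s after an EC80 dopamine challenge.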

“And” between values parts separate entries of the source, which are not always exact repeats. Equal values may be shown once. Results filed as inconclusive are left out. The source made the active and inactive calls. Unless noted, calls come from the whole dose curve; as a rule, active = well fitted curve in the direction sought with a large enough effect; inconclusive = small, poorly fitted or top-dose-only effect, or another doubt; inactive = no such curve, though single readings can be large; an effect the other way counts as inactive or inconclusive.

ATPase family AAA domain-containing protein 5 (Homo sapiens), sequence (Q96QE3 whole entry, looked up, the tested form may be a part): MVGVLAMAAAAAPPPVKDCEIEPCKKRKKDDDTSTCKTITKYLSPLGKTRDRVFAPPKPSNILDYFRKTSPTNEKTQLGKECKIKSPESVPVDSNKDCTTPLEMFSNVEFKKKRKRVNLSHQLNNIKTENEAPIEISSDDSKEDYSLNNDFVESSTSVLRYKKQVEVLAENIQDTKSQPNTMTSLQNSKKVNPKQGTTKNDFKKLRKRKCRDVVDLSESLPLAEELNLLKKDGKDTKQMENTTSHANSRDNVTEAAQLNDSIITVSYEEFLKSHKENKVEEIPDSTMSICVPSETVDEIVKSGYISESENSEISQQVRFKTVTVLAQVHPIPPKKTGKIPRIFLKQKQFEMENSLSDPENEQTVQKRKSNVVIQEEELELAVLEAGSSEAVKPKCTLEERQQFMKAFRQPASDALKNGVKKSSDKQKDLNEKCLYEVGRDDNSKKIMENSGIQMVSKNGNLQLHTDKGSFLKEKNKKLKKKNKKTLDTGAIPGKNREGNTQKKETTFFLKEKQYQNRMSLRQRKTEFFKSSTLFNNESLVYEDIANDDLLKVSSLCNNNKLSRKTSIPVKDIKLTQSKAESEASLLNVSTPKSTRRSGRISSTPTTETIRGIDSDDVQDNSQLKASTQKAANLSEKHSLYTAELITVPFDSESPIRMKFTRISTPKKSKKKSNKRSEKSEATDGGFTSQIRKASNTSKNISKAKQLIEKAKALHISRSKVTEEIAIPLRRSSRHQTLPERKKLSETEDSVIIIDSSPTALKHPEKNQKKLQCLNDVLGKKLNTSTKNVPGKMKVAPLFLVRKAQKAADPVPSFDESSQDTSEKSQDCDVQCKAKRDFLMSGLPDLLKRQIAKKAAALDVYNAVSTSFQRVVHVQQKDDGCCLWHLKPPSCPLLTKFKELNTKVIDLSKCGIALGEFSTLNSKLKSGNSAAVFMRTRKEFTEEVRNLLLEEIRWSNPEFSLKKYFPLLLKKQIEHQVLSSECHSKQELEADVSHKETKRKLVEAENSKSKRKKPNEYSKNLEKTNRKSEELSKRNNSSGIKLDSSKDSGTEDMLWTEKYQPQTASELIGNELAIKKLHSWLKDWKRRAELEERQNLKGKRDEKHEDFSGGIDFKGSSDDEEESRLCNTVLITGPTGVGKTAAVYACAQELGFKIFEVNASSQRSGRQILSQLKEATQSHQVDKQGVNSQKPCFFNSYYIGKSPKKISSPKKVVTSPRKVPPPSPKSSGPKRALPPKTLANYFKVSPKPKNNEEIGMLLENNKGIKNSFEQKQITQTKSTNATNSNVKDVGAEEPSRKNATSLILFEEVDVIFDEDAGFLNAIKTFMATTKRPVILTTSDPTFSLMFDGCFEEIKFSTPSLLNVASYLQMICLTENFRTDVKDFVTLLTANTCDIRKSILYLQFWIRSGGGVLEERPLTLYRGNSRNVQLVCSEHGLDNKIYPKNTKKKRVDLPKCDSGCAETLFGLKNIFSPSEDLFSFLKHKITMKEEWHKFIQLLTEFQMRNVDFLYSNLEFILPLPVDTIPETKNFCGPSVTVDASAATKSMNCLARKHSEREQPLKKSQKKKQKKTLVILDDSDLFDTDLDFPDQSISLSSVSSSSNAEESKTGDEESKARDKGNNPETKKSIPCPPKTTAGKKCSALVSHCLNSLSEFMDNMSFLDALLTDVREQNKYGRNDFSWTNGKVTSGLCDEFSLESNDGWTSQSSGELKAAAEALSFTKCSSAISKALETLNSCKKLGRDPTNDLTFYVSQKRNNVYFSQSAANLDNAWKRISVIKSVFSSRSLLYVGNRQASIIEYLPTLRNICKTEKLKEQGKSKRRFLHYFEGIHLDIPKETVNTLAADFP
Thyrotropin-releasing hormone receptor (Homo sapiens), sequence (P34981 whole entry, looked up): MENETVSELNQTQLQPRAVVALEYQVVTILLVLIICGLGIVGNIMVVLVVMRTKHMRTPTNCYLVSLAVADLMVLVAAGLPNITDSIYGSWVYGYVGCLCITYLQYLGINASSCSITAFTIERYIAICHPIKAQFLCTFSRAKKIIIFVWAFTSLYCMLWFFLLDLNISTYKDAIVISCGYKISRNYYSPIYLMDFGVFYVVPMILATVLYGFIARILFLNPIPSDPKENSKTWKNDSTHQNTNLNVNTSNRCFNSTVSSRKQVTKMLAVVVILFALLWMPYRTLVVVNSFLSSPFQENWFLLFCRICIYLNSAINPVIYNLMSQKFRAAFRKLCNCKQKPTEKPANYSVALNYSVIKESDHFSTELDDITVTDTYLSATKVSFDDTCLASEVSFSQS
Galactokinase (Homo sapiens), sequence (P51570 whole entry, looked up): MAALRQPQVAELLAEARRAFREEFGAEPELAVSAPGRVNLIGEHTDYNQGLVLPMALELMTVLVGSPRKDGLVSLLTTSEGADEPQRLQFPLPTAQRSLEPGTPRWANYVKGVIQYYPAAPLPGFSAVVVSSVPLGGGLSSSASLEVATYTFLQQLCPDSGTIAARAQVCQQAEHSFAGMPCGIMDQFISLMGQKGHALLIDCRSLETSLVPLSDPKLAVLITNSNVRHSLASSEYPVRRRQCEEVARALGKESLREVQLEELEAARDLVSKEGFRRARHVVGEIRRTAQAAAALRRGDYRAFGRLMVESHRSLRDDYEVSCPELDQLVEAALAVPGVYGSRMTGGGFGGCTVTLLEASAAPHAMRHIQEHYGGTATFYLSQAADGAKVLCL
ATP-dependent 6-phosphofructokinase (Trypanosoma brucei brucei), sequence (O15648 whole entry, looked up): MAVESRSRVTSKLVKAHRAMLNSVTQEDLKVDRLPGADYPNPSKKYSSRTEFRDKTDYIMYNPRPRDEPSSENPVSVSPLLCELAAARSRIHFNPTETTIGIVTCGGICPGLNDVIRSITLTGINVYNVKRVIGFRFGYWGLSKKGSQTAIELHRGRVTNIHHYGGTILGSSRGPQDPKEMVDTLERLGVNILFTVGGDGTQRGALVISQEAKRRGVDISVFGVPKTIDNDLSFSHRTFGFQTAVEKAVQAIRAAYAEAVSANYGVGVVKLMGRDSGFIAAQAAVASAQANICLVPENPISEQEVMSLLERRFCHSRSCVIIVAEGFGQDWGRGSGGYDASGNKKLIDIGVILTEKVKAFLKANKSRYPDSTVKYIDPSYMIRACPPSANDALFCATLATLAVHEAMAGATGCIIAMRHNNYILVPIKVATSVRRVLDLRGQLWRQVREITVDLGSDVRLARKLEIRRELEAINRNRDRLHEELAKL
D(1A) dopamine receptor (Homo sapiens), sequence (P21728 whole entry, looked up): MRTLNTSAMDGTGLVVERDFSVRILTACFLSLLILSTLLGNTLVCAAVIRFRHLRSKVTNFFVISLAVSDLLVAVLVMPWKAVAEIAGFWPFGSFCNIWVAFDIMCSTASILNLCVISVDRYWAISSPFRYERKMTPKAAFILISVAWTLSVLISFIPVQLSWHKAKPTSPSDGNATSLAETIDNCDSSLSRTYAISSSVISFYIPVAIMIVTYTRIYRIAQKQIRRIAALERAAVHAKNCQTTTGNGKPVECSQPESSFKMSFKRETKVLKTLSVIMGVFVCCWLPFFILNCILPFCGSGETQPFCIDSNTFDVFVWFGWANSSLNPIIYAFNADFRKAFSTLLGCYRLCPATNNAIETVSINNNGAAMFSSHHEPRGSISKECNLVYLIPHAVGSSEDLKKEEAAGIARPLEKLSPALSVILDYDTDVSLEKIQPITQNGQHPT
Tyrosyl-DNA phosphodiesterase 1 (Homo sapiens), sequence (Q9NUW8 whole entry, looked up): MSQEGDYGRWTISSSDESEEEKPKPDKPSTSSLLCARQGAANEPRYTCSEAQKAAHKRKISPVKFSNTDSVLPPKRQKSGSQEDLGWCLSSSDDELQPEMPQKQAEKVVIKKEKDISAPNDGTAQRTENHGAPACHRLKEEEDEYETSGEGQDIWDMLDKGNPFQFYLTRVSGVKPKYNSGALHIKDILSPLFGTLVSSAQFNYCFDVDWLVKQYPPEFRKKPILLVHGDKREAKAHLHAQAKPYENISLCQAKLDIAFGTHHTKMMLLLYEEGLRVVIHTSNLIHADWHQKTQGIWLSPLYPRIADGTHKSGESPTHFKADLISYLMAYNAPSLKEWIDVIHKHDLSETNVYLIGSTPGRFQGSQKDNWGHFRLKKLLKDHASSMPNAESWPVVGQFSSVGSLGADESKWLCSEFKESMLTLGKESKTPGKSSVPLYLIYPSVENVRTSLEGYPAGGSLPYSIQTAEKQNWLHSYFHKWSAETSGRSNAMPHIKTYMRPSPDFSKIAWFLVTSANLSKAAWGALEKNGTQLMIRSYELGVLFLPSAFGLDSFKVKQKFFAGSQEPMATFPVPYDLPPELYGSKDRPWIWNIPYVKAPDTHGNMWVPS

For the compound `NC1CC1c1ccccc1` (centres undefined), the call in [1], in test [4] and in test [5] was inactive. The Potency entry in test [2] was “inactive”. Besides, the activation in [3] was 1.44% (inactive).

Consider `C#CC1(O)CCC2C3CCC4=CC(=O)CCC4(C)C3CCC21C` (centres undefined), for which the Potency result in [6] was “inactive”.

In the case of `C/C=C(/C)C(=O)O[C@H]1C(C)=C2[C@H]([C@@H]1OC(=O)CCCCCCC)[C@@](C)(OC(C)=O)C[C@H](OC(=O)CCC)[C@@]1(O)[C@H]2OC(=O)[C@@]1(C)O`, the compound was classed as inactive in [1] and in test [4].

With `COC(C)(C)CCCC(C)C/C=C/C(C)=C/C(=O)OC(C)C` (centres undefined), in test [6], the Potency entry was “inactive”.

Consider `CC(=O)[O][Hg][c]1ccccc1`, for which the values for the Potency in [7] and in test [6] were 10 µM (active) and 7.94 µM (active), respectively.

Consider `O=C(O)CC[N+](=O)[O-]`, for which the result in test [8], in test [1], in test [4] and in [5] was inactive. The Potency entry in test [2] is “inactive”.

With `c1ccc(CCCN2CCN(CCOC(c3ccccc3)c3ccccc3)CC2)cc1`, the outcome in test [8], in test [1], in test [9], in test [4] and in test [5] was inactive. Also, the activation in [3] was 0.0625% (inactive). For the same compound, the viability change in [9] is -4.56%.

For `Cc1nc(-c2ccc(-c3ccc(C(=O)N4CCc5cc6c(cc54)C4(CCN(C)CC4)CO6)cc3)c(C)c2)no1`, the activation in test [3] was 1.44% (inactive). For the same compound, in [5], the outcome was inactive.

On to `O=[N+]([O-])c1ccc([As](=O)(O)O)cc1`, for which the Potency result in test [6] is “inactive”.

Turning to `CC(=O)OCC1=C(C(=O)O)N2C(=O)[C@@H](N)[C@@H]2SC1`, the Potency entry in [6] was “inactive”.

In the case of `O=C1CCCN1CC#CCN1CCCC1`, the outcome in [1], in test [4] and in test [5] was inactive. Further, the Potency entry in test [2] was “inactive”. Moreover, the activation in test [3] is 3.06% (inactive).

In the case of `O=C(O)C(Cl)Cl`, the Potency result in [6] was “inactive”.

On to `CCCCCCCCCC(CC)c1ccc(S(=O)(=O)O)cc1` (centres undefined), for which the Potency result in test [6] is “inactive”.

For `Cc1cc(O)ccc1Cl`, the Potency result in [6] was “inactive”.

As for `CC[N+]1(CCOC(=O)C(O)(c2ccccc2)c2ccccc2)CCCCC1`, in test [6], the Potency entry is “inactive”.

Take `C[N+]1(C)C2CCC1CC(OC(=O)C(CO)c1ccccc1)C2` (centres undefined): the outcome in test [8], in test [1], in [9], in test [4] and in test [5] was inactive. Also, in test [2], the Potency entry is “inactive”. In addition, in test [9], the viability change is 9.4% and 1.15%.

On to `Oc1ccc2c3c1O[C@H]1c4[nH]c5c(c4C[C@@]4(O)[C@@H](C2)N(CC2CC2)CC[C@]314)C[C@@]1(O)[C@H]2Cc3ccc(O)c4c3[C@@]1(CCN2CC1CC1)[C@H]5O4`, for which the outcome in [8], in [1], in [4] and in [5] was inactive. Moreover, the Potency entry in test [2] is “inactive”. Also, in [3], the activation was 0.625% (inactive).

Consider `C[C@]12CCC(=O)C(O)=C1CC[C@@H]1[C@H]3CCC(=O)[C@@]3(C)CC[C@@H]12`, for which the Potency result in [6] is “inactive”.

`CN(C)[C@@H]1C(=O)C(C(N)=O)=C(O)[C@@]2(O)C(=O)C3=C(O)c4c(O)cccc4[C@@](C)(O)[C@H]3[C@H](O)[C@@H]12`: in [6], the Potency result was “inactive”.

With `Clc1ccc(C(c2ccc(Cl)cc2)n2cc[n+](CC(OCc3ccc(Cl)cc3Cl)c3ccc(Cl)cc3Cl)c2)cc1` (centres undefined), the compound was classed as inactive in test [1] and in test [5]. Further, the activation in test [3] was -4.62% (inactive).

Consider `CN[C@@H](C)[C@H](O)c1ccccc1`, for which the activation in test [3] is 3.19% (inactive). Moreover, the compound was called inactive in test [5].

With `O=C(O)COc1ccccc1`, the Potency entry in test [6] was “inactive”.

Take `COc1ccc2c(c[n+](C)c3c4cc5c(cc4ccc23)OCO5)c1OC`: the result in test [8], in test [1], in [4] and in test [5] was inactive. Further, the Potency entry in test [2] is “inactive”. In test [3], the activation is 0.625% (inactive).

On to `CC[C@@H](C(N)=O)N1CCCC1=O`, for which the outcome in test [8], in [1] and in test [4] was inactive. Also, in test [2], the Potency entry is “inactive”.

As for `Cc1c(C(=O)c2cccc3ccccc23)c2cccc3c2n1[C@H](CN1CCOCC1)CO3`, the call in test [1] and in test [5] was inactive. Besides, the activation in test [3] was -3.25% (inactive).

Turning to `CCCCCCCCCCCCCCCC[N+](C)(C)C`, the Potency result in test [6] is “inactive”.

For `C[C@@H](N)Cc1cnc[nH]1`, the outcome in [8], in test [1], in test [4] and in [5] was inactive. Moreover, the Potency entry in [2] is “inactive”. Further, the activation in [3] was 1.12% (inactive).

With `COC(=O)[C@@H](N)CCCN=C(N)N[N+](=O)[O-]`, the result in [8], in test [1], in [9] and in test [4] was inactive. Also, the Potency result in test [2] is “inactive”. Moreover, in test [9], the viability change was -8.47%.

Take `NC1=NC(=O)N2CC12` (centres undefined): the Potency result in test [6] is “inactive”.

For the compound `CS(=N)(=O)CC[C@H](N)C(=O)O` (some centres undefined), the outcome in test [8], in test [1], in test [4] and in test [5] was inactive. In addition, the Potency entry in test [2] is “inactive”. Besides, in [3], the activation was 0.312% (inactive).

On to `NCCc1c[nH]c2ccccc12`, for which the Potency result in [10] is “inactive”. The compound was classed as inactive in [1], in [4] and in test [5]. Also, the activation in test [3] was -0.438% (inactive).

On to `C1CCC(NC2CCCCC2)CC1`, for which the Potency result in test [6] is “inactive”.

As to `C[N+](C)(C)CC(=O)O`, the compound was classed as inactive in test [5].

Turning to `CC[C@@H]1C(=O)OC[C@@H]1Cc1cncn1C`, the call in test [5] was inactive.

Regarding `Cc1ccc(Cl)c(O)c1`, the Potency result in test [6] is “inactive”.

Source of the values: PubChem BioAssay (NCATS).
